# Compounds without any hit were thinned out: in the full panel of roughly 83,000, 20% have a hit.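 The endpoint reported here, percent growth, reads 100 for growth as untreated, 0 for no net growth and -100 for all cells dead.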 Unmarked numbers belong to inactive results. Calls of active or inactive are those of the source. How the source made its calls: active means growth percent below 10; inactive means the rest.
# Tests used:
# Experiment in all cases: NCI-60 one-dose screen, 48 h (100 = growth as untreated, 0 = no growth, -100 = all killed)
# Settings in all cases: 10 µM unless noted
# HCT-15 colon = system: HCT-15 colon
# HT29 colon = system: HT29 colon
# SNB-75 CNS = system: SNB-75 CNS
# SNB-19 CNS = system: SNB-19 CNS
# U251 CNS = system: U251 CNS
# PC-3 prostate = system: PC-3 prostate
# SK-MEL-5 melanoma = system: SK-MEL-5 melanoma
# UACC-62 melanoma = system: UACC-62 melanoma
# LOX IMVI melanoma = system: LOX IMVI melanoma
# SK-MEL-28 melanoma = system: SK-MEL-28 melanoma
# SK-MEL-2 melanoma = system: SK-MEL-2 melanoma
# SN12C renal = system: SN12C renal
# UO-31 renal = system: UO-31 renal
# TK-10 renal = system: TK-10 renal
# ACHN renal = system: ACHN renal
# A498 renal = system: A498 renal
# CCRF-CEM leukemia = system: CCRF-CEM leukemia
# MOLT-4 leukemia = system: MOLT-4 leukemia
# CAKI-1 renal = system: CAKI-1 renal
Structure (SMILES),growth (HCT-15 colon),growth (HT29 colon),growth (SNB-75 CNS),growth (SNB-19 CNS),growth (U251 CNS),growth (PC-3 prostate),growth (SK-MEL-5 melanoma),growth (UACC-62 melanoma),growth (LOX IMVI melanoma),growth (SK-MEL-28 melanoma),growth (SK-MEL-2 melanoma),growth (SN12C renal),growth (UO-31 renal),growth (TK-10 renal),growth (ACHN renal),growth (A498 renal),growth (CCRF-CEM leukemia),growth (MOLT-4 leukemia),growth (CAKI-1 renal)
COc1ccc(C(=O)c2cc(OC)c(OC)c(OC)c2)cc1/C=C/C(=O)c1ccc(OC)c(OC)c1,12.8%,9.61% (active),22.9%,33.2%,25.5%,33.9%,21.5%,24.8%,10.9%,21.8%,20.9%,42.3%,26.3%,63.8%,20.4%,74.1%,6.83% (active),12.8%,
COC1=CC(c2ccc[nH]2)=N/C1=C\c1[nH]c(C)c(C(=O)CCC(=O)Oc2ccc3c(c2)CCC2C3CC[C@]3(C)[C@@H](O)CC[C@@H]23)c1C (stereo partly drawn),-48% (active),6.68% (active),12.1%,37.2%,-48.4% (active),17.8%,-84.2% (active),-41.8% (active),-81.7% (active),41.2%,1.42% (active),17.3%,-61.9% (active),34.4%,-55.3% (active),,0.176% (active),-9.7% (active),-39.3% (active)
CC(=O)n1cc([C@H]2CC[C@H](c3cn(C(C)=O)c4ccccc34)c3c2[nH]c2ccccc32)c2ccccc21,58.7%,67.7%,87.4%,93.2%,82.9%,53.2%,80%,64.4%,79.5%,100%,79.6%,84.7%,55.3%,92.8%,77.9%,,64.9%,57.6%,57%
COc1cc(C(=O)/C=C/c2cc(C(=O)c3cc(OC)c(OC)c(OC)c3)ccc2OC)ccc1N,-10.2% (active),-58.3% (active),29.5%,-7.07% (active),-79.9% (active),-20.6% (active),-83.3% (active),-79.8% (active),-78.8% (active),-53.4% (active),-38.6% (active),18.8%,-86.7% (active),13.1%,-88.5% (active),,-10.7% (active),4.31% (active),
Cc1ccc(Oc2nc3ccccc3cc2-c2nnc(Cn3c(COc4ccccc4)nc4ccccc43)o2)cc1,17.5%,4.53% (active),54.9%,52.4%,43%,46.2%,80.5%,50.8%,19.6%,90.9%,89.8%,29.4%,8.45% (active),77.1%,49.9%,54.1%,0.728% (active),-13.8% (active),
COc1ccc(C(=O)/C=C/c2cccc([N+](=O)[O-])c2)c(OC)c1,-47.2% (active),-3.14% (active),35.2%,17%,-16.2% (active),33.3%,41.4%,31.5%,-73.3% (active),69.4%,72.4%,8.76% (active),-13% (active),50%,-43.5% (active),,5.85% (active),7.24% (active),24.8%
Cc1cc(N/C=c2\sc3ncnn3c2=O)no1,94.6%,102%,91.3%,95.2%,105%,97.7%,99.2%,94%,97.3%,104%,101%,95.5%,91.5%,109%,106%,,123%,104%,101%
c1ccc2nc(-c3ccc4ccccc4n3)ccc2c1,104%,105%,85.6%,105%,95.8%,84.5%,88.9%,97%,92.2%,106%,88%,95.9%,78.4%,116%,96.4%,,90%,88.3%,83.2%

# From PubChem BioAssay (NCI)
